This is an account of results in PubChem BioAssay AID2685 (National Center for Advancing Translational Sciences (NCATS), 2010).

Out of some 320,000 compounds screened, about 2,100 (0.66%) were called active. Roughly 53% stayed inconclusive and do not appear here. Calls come from the whole dose curve; as a rule, active = well fitted inhibition curve with a large enough effect in the signal ratio, with a control signal flat (not every such curve was filed as active); inconclusive = small, poorly fitted or top-dose-only effect, or effect the other way, or a change in a side signal; inactive = flat fitted curve, though single readings scatter; the % refers to the signal ratio. For the sample, actives were picked, then their nearest neighbours and some compounds at random.
Potency is the fitted concentration of half-maximal effect.

The assay can be described thus: qHTS Assay for Lipid Storage Modulators in Drosophila S3 Cells.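 For cell number change: cells counted by Cell Tracker Red CMTPX staining in the red channel.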 For lipid storage change, negative = inhibition: % is set by controls: 0 for no effect and ±100 for the full control effect. To be noted: BODIPY lipid droplet fluorescence, 18-24 h, cells fed with added oleic acid; cell number change: measured here: cell count max response; series mostly up to 46.1 µM; lipid storage change, negative = inhibition: at the top concentration. A digest of the protocol: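 Drosophila S3 cells got compounds at several concentrations plus oleic acid (400 uM solution). Laser-scanning cytometry with 488 nm excitation read lipid droplets at 500-530 nm and cells at 575-640 nm. Percent activity was relative to 20 uM Triacsin C.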
On the technique in general: qHTS replaces the single test concentration by a dilution series.
As to `C=CCn1c(=S)[nH]c2scc(-c3ccco3)c2c1=O`, the “lipid storage change, negative = inhibition” value is 1.25% (inactive) and the cell number change amounted to 8.4%.

Turning to `CCN(CC)CCCNC(=O)C1CCCN(c2nnc(N3CCCC3=O)s2)C1` (centres undefined), the Potency is 25.9 µM (active) and the cell number change was -17%.

On to `Cc1onc(-c2c(F)cccc2Cl)c1C(=O)ONC(=O)c1ccccc1`, for which the “lipid storage change, negative = inhibition” value is -0.558% (inactive) and the cell number change was 10.6%.

Regarding `CN(C)S(=O)(=O)N(CCN1CCOCC1)Cc1ccccc1F`, the Potency is 9.2 µM (active) and the cell number change is 6.57%.

`COc1ccccc1NC(=O)C1CCCN(S(=O)(=O)c2cnc[nH]2)C1` (centres undefined): the “lipid storage change, negative = inhibition” value is 7.37% (inactive) and the cell number change was 1.66%.

Turning to `Cc1cccc2cc(COC(=O)C3CCCCC3)c(=O)[nH]c12`, the “lipid storage change, negative = inhibition” value was 22.2% (inactive) and the cell number change was determined as 10.5%.

As for `Cc1ccc(S(=O)(=O)N2CCN(C(=O)CN3CCc4ccccc4C3)CC2)cc1`, the compound was called inactive and the cell number change was 21.3%.

As to `c1ccc(CCCN2CCOCC2)cc1`, the “lipid storage change, negative = inhibition” value was 15.4% (inactive) and the cell number change stood at 11.8%.

For the compound `O=C(CCC(=O)NNC(=O)COc1ccc(Br)cc1)NCc1ccccc1`, the “lipid storage change, negative = inhibition” value is -19.6% (inactive) and the cell number change was 6.5%.

`CC(NS(=O)(=O)c1ccc(OCC(=O)NCc2ccncc2)cc1)c1ccccc1` (centres undefined): the compound was classed as inactive and the cell number change was determined as 0.901%.

On to `COc1ccc(OC)c(-c2csc(NC(=O)C3CSC4(C)CCC(=O)N34)n2)c1` (centres undefined), for which the “lipid storage change, negative = inhibition” value was 24.3% (inactive).

Consider `CCc1ccc(C(=O)COC(=O)CNC(=O)COc2ccccc2)cc1`, for which the “lipid storage change, negative = inhibition” value was -0.983% (inactive) and the cell number change was -0.597%.

Regarding `C=CCNC(=O)c1ccccc1NC(=O)c1ccc(Cl)c(S(=O)(=O)Nc2ccccc2)c1`, the “lipid storage change, negative = inhibition” value was -5.77% (inactive) and the cell number change turned out to be -6.78%.

For the compound `O=S(=O)(c1ccccc1)c1nnn2c1nc(NC1CCN(Cc3ccccc3)CC1)c1cc(Cl)ccc12`, the Potency was 18.4 µM (active) and the cell number change stood at -5.44%.

As to `COC(C(=O)Nc1ccnn1C1CCN(Cc2ccc(C)s2)CC1)c1ccccc1` (centres undefined), the “lipid storage change, negative = inhibition” value was 4.04% (inactive) and the cell number change was determined as -1.51%.

As for `Cc1c(C(=O)O/N=C(\N)c2ccccn2)cccc1[N+](=O)[O-]`, the “lipid storage change, negative = inhibition” value was 7.81% (inactive) and the cell number change came to 7.58%.

For the compound `CCCN(CC(=O)Nc1ccccc1C)C(=O)c1ccc(COc2ccccc2)cc1`, the compound was classed as inactive.

On to `COc1ccc(-c2nc(SC(C)C(=O)NC3CC3)n[nH]2)cc1` (centres undefined), for which the Potency was 1.84 µM (active) and the cell number change was -10%.

On to `COc1ccc(-c2cc(CNC(C)=O)on2)cc1`, for which the “lipid storage change, negative = inhibition” value was 10.5% (inactive) and the cell number change came to 0.804%.

Regarding `CCOC(=O)C(=NC(C)CC)NNc1cccc(C(F)(F)F)c1` (centres undefined), the “lipid storage change, negative = inhibition” value was -2.64% (inactive) and the cell number change is 0.302%.

For `Cc1ccc(-c2c(C(=O)N/N=C/c3ccc(C)o3)nnn2-c2nonc2N)cc1`, the Potency was 2.06 µM (active) and the cell number change is -11.5%.

As for `N#CCN1CCC/C1=C\[N+](=O)[O-]`, the “lipid storage change, negative = inhibition” value was 4.55% (inactive) and the cell number change was 11.9%.

As to `CCN(CC)c1ccc(/C=C(/C#N)c2nc3ccccc3[nH]2)c(OC(C)C)c1`, the Potency is 3.66 µM (active).

Consider `COc1cc(C(=O)Nc2ccccc2N2CCOCC2)ccc1OCC(=O)N1CCOCC1`, for which the “lipid storage change, negative = inhibition” value is -20.4% (inactive).

Consider `OC(COc1c(F)cc(Br)cc1F)CN1CCc2ccccc2C1` (centres undefined), for which the compound was called inactive and the cell number change is -1.04%.

As for `COCC(=O)Nc1ccc(S(=O)(=O)Nc2cc(C)nc(C)n2)cc1`, the Potency was 32.6 µM (active) and the cell number change was -33.4%.

Consider `O=C(CSc1nnc(-c2ccncc2)n1-c1ccccc1)Nc1ccc(C(=O)O)cc1`, for which the result was inactive and the cell number change was determined as 4.34%.

Consider `CC(C)C(=O)Nc1cccc(C(=O)Nc2ccc(S(=O)(=O)N3CCOCC3)cc2)c1`, for which the Potency is 13 µM (active) and the cell number change is -1.62%.

For `Cc1ccccc1/C=C/c1cc[n+](C)cc1`, the “lipid storage change, negative = inhibition” value is 5.44% (inactive).

For the compound `O=C(Cn1c2ccccc2c2nc3n(c(=O)c21)CCS3)Nc1ccccc1C(F)(F)F`, the “lipid storage change, negative = inhibition” value is -7.14% (inactive) and the cell number change was found to be -11.3%.

In the case of `Cc1cc(C)c2nc(NC3=NCN(CCN4CCOCC4)CN3)nc(C)c2c1`, the Potency was 25.9 µM (active) and the cell number change came to 3.72%.

Regarding `Cc1cc(C)nc(NS(=O)(=O)c2ccc(NC(=O)COc3ccccc3F)cc2)n1`, the “lipid storage change, negative = inhibition” value is 13.6% (inactive) and the cell number change came to 12.7%.

As for `COc1ccc(C2CC(c3ccc4ccccc4c3OC(C)=O)=NN2C(=O)/C=C/c2ccccc2)cc1` (centres undefined), the Potency is 6.51 µM (active) and the cell number change was -4.95%.

Regarding `COc1ccccc1NC(=O)C1CCCN(c2cnccn2)C1` (centres undefined), the compound was called inactive and the cell number change came out at 17.3%.

As for `O=C(CN1CCN(S(=O)(=O)c2ccccc2[N+](=O)[O-])CC1)Nc1ccc(N2CCOCC2)cc1`, the “lipid storage change, negative = inhibition” value is 17.1% (inactive) and the cell number change worked out at 26.6%.

Take `CC1(C)CC(=O)N(c2ccc(C#N)cc2)C(=O)C1`: the “lipid storage change, negative = inhibition” value was 2.37% (inactive) and the cell number change turned out to be -0.525%.

In the case of `O=C(NCc1ccc(Cl)cc1)N1CCN(S(=O)(=O)c2ccccc2)CC1`, the result was inactive and the cell number change was 17.1%.

Turning to `OCCN(CCO)c1nc(-c2ccccc2)nc2c1oc1ccccc12`, the compound was classed as inactive and the cell number change was -3.98%.

For the compound `Cc1cccc(C(=O)NCCC(=O)NCc2ccccc2F)c1`, the “lipid storage change, negative = inhibition” value is -21.2% (inactive) and the cell number change is 10.5%.

For `O=C(NNC(=O)c1ccccc1F)c1ccc(Cl)c(S(=O)(=O)N2CCOCC2)c1`, the “lipid storage change, negative = inhibition” value was 0.713% (inactive) and the cell number change was 4.79%.

As for `COc1cc(/C=N/NC(=O)COc2ccc(-n3cnnn3)cc2)ccc1OCC(N)=O`, the “lipid storage change, negative = inhibition” value was 7.09% (inactive) and the cell number change was 7.43%.

On to `COc1ccc2c(c1OC)C(=O)N1C2SC[C@H]1C(=O)NC1CC1` (some centres undefined), for which the “lipid storage change, negative = inhibition” value is -17.9% (inactive) and the cell number change was -0.291%.

Regarding `COc1cc(S(=O)(=O)NCc2ccccc2)ccc1Br`, the “lipid storage change, negative = inhibition” value was -0.0691% (inactive) and the cell number change came out at 5.28%.

For the compound `CN(C(=O)CSc1nnc(-c2ccccc2)n1C)C1CCS(=O)(=O)C1` (centres undefined), the “lipid storage change, negative = inhibition” value was 14.6% (inactive).

Regarding `Cc1cc(=O)[nH]c(SCC(=O)c2ccc3c(c2)NC(=O)CO3)n1`, the “lipid storage change, negative = inhibition” value was 1.83% (inactive) and the cell number change is 4.71%.

As to `CCCCn1c(SCC(=O)N2CCc3ccccc32)nnc1-c1ccncc1`, the “lipid storage change, negative = inhibition” value was -8.27% (inactive) and the cell number change stood at -7.69%.

As to `COc1ccc(Cn2nnc3c(=O)[nH]c(C4CCN(S(=O)(=O)c5ccc(C)cc5)CC4)nc32)cc1`, the Potency is 13 µM (active) and the cell number change was -52.1%.

Turning to `CCn1c(=O)c(=O)[nH]c2c(=O)oc3ccc(S(=O)(=O)Nc4ccc(OC)cc4)cc3c21`, the Potency is 4.61 µM (active) and the cell number change stood at 1.26%.

As to `Cc1cc(C)nc(N2CCC(C(=O)O)CC2)n1`, the “lipid storage change, negative = inhibition” value was 1.1% (inactive).

`CCN(c1ccc(NC(=O)COC(=O)c2ccc(C)c(S(=O)(=O)N3CCOCC3)c2)cc1)C(C)C`: the Potency is 23.1 µM (active) and the cell number change was -6.95%.

Turning to `CN1CCN(CCCNC(=S)Nc2ccc(F)c(Cl)c2)CC1`, the “lipid storage change, negative = inhibition” value is 26.4% (inactive).
